Sm TGR block: S. mansoni TGR enzyme inhibition; Q962Y6; purified TGR, DTNB reduction, TNB absorbance 405 nm; Potency, µM (doses to about 114 µM), for inactives: at the top dose activity change, negative = inhibition, actives largely listed as inhibitors; hit rate 3% among 360,000; further: potency means the concentration at half of the fitted maximal effect; on the % scale 0 is the no-effect control and ±100 the full control effect; nearly all actives have a fitted effect of over 60% in size
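TGR 20 nM + NADPH 100 uM (dispensed conc.), cpd preinc 15 min RT; start with NADPH (500 uM addition) then DTNB (15 mM addition). Kinetic TNB absorbance, 405 nm filter. Four-parameter Hill fit across titration.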
TbPYK inhibitor: blocks Trypanosoma brucei pyruvate kinase; hit rate 0.12% among 410,000; AID 624173; TbPYK enzyme, Kinase-Glo Plus ATP luminescence, 45 min; Potency, µM (doses to about 76.8 µM), for inactives: at the top dose activity, negative = inhibition, actives largely listed as inhibitors; further: potency means the concentration at half of the fitted maximal effect; on the % scale 0 is the no-effect control and ±100 the full control effect; nearly all actives have a fitted effect of over 50% in size
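Luminescent Kinase-Glo Plus end-point after 45 min room-temperature reaction of T. brucei pyruvate kinase started with 130 uM ADP (final). Buffer TEA 50 mM pH 7.2 with KCl, MgCl2, BSA, Tween-20; titration-based qHTS with fitted concentration-effect curves.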
LmPK inhibitor: LmPK (Leishmania mexicana) enzyme inhibition. Potency, µM (titrated, usually from 57.5 µM), for the others: top-dose activity change, negative = inhibition, usual class: inhibitors. Q27686. purified LmPK, Kinase-Glo ATP luminescence, 1 h. hit rate 0.37% among 290,000; further: potency means the concentration at half of the fitted maximal effect; on the % scale 0 is the no-effect control and ±100 the full control effect
Target sequence (Q27686 whole entry, looked up): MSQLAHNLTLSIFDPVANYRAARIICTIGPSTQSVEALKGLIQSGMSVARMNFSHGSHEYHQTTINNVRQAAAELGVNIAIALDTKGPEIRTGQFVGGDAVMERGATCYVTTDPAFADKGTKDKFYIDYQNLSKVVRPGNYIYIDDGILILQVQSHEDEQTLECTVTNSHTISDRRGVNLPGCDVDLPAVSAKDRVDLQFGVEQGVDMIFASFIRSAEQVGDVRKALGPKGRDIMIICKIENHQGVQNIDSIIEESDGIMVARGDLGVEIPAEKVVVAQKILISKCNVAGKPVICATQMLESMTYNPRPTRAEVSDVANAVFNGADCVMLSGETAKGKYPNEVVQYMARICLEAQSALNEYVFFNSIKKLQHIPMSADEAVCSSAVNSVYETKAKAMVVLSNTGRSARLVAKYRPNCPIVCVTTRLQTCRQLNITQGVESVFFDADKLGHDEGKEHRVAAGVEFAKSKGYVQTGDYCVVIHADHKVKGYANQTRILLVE
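Pyruvate kinase activity monitored as ATP production (luciferase luminescence). Conditions: 0.1 nM enzyme, 0.5 mM PEP, 0.1 mM ADP, 1 h, RT; normalized against uninhibited and no-enzyme wells.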
CHX counter: affects cycloheximide protein synthesis inhibition readout, counter-screen | cell reporter, cycloheximide protein synthesis inhibition counterscreen | max response, % | hit rate 12% among 300,000 | AID 2314; in the data active means max response mostly above about 13%, no sharp cut-off; inactive means mostly below about 14%; further: read at 38.3 µM for the half of the compounds with a filed dose; 0% is about no effect
Giardia FBPA inh: inhibitors of Giardia lamblia fructose-1,6-bisphosphate aldolase; Potency, µM (top dose mostly 59.6 µM), without a hit: at the highest dose activity, negative = inhibition, most hits filed as inhibitors; hit rate 0.71% among 290,000; A8B2U2; purified Giardia FBPA; further: potency means the concentration at half of the fitted maximal effect; on the % scale 0 is the no-effect control and ±100 the full control effect; nearly all actives have a fitted effect of over 55% in size
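40 nM FBPA preincubated 10 min at RT with compound (up to 57.5 uM final), then substrate plus GAPDH/TPI/NAD/arsenate coupling and diaphorase/resazurin added. Fluorescence read after 20 min at RT, 525/598 nm.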
Shiga inhibitor: Shiga toxin inhibition | Vero cells, Shiga toxin protein synthesis inhibition reporter | inhibition, % at 38.7 µM | hit rate 9.2% among 290,000 | AID 2315; in the data active means inhibition mostly above about 28%, no sharp cut-off; inactive means mostly below about 43%; further: 0% is about no effect
An asterisk follows results filed as active; [ ] = remark or other dose. Many of the other results were omitted from the sample, so hits are more common in it than they were. Unless noted, the call rests on the fitted dose curve; in most records, active means well fitted curve in the direction sought with a large enough effect; inconclusive means small, poorly fitted or top-dose-only effect, or another doubt; inactive means no such curve, though single readings can be large; an effect the other way counts as inactive or inconclusive.

What do the screens show for `NS(=O)(=O)c1ccc(NC(=O)c2ccccc2Cl)cc1`?
Sm TGR block: -9.3%; TbPYK inhibitor: 3.9%; LmPK inhibitor: 0.6%; CHX counter: 1.1; Giardia FBPA inh: -1.1%; Shiga inhibitor: -7.0

Results for CCOc1ccc(CCNC(=O)c2ccc(CS(=O)(=O)Cc3ccccc3Cl)o2)cc1OCC ?
Sm TGR block: -26.0%; TbPYK inhibitor: 5.0%[15.4 µM]

What do the screens show for `Cc1ccc(-c2nc3ccccc3o2)cc1NC(=O)c1ccc2c(c1)OCO2`?
Sm TGR block: 6.1%; TbPYK inhibitor: 16.5%; LmPK inhibitor: -5.4%; CHX counter: 50.3*; Giardia FBPA inh: 3.8%; Shiga inhibitor: 125.7*

What do the screens show for `Cc1ccc(/C=C2/SC(=S)N(C3CCCCC3)C2=O)o1`?
Sm TGR block: 44.7µM*; TbPYK inhibitor: -5.6%; LmPK inhibitor: 5.7%; CHX counter: 7.4; Giardia FBPA inh: 0.4%; Shiga inhibitor: -14.8

Results for O=C(NCC1CCCO1)c1nn2cccnc2c1Cl (stereo not drawn) ?
Sm TGR block: 0.0%; TbPYK inhibitor: -3.4%; LmPK inhibitor: 5.2%; CHX counter: 24.0*; Giardia FBPA inh: 0.2%; Shiga inhibitor: 28.5*

How did CC(C)c1ccc(/C=C2\SC(=S)N(CC(=O)NCCCN3CCOCC3)C2=O)cc1 do in these assays?
Sm TGR block: -11.2%; TbPYK inhibitor: -10.1%; LmPK inhibitor: -3.1%; CHX counter: 39.1*; Shiga inhibitor: 46.4

What do the screens show for `Cc1ccc(-c2cc(C(=O)N/N=C/C(Br)=C/c3ccccc3)n[nH]2)o1`?
Sm TGR block: inconclusive; TbPYK inhibitor: -5.7%; LmPK inhibitor: 0.0%; CHX counter: 6.2; Giardia FBPA inh: -2.5%; Shiga inhibitor: 16.5

Results for COc1ccc(N=Cc2c(O)n(CC3CCCO3)c(=O)[nH]c2=O)cc1 (stereo not drawn) ?
Sm TGR block: -2.1%; TbPYK inhibitor: 0.3%; LmPK inhibitor: -1.8%; CHX counter: 11.5*; Giardia FBPA inh: -6.3%; Shiga inhibitor: 28.2

Results for CCOC(=O)C1CCN(C(=O)CN2c3ccc(CC)cc3-c3ccccc3S2(=O)=O)CC1 ?
Sm TGR block: -0.6%; TbPYK inhibitor: -6.7%

How did O=C(CCCOc1ccccc1)NCC1CCCO1 (stereo not drawn) do in these assays?
Sm TGR block: -0.2%; TbPYK inhibitor: 0.8%; LmPK inhibitor: 0.2%; CHX counter: 28.4*; Giardia FBPA inh: 12.3%; Shiga inhibitor: 26.4

What do the screens show for `Cc1ccc(COc2ccsc2-c2n[nH]c(=S)n2C)cc1`?
Sm TGR block: -11.1%; LmPK inhibitor: -19.1%; CHX counter: -2.7; Giardia FBPA inh: -2.1%; Shiga inhibitor: -11.8

How did Cc1ccccc1NC(=O)Cc1nc(COC(=O)c2ccc(S(C)(=O)=O)c([N+](=O)[O-])c2)cs1 do in these assays?
Sm TGR block: 2.82µM*; TbPYK inhibitor: 6.6%

Results for CC(=O)OC1CC2C(C)(C)C(O)C=C[C@@]2(C)C2CC[C@@]3(C)C(c4ccoc4)OC(=O)C4OC43[C@]12C (stereo partly drawn) ?
Giardia FBPA inh: 5.9%

Results for O=C(Nc1nsc(-c2ccccc2)n1)c1cccs1 ?
Sm TGR block: 6.2%; TbPYK inhibitor: -6.0%; LmPK inhibitor: inconclusive; CHX counter: 25.0*; Giardia FBPA inh: -17.3%; Shiga inhibitor: 36.5*

What do the screens show for `Cc1cccc(-c2nc(SCC(=O)Nc3ccc4c(c3)OCO4)c(-c3ccccc3)[nH]2)c1`?
Sm TGR block: -6.5%; TbPYK inhibitor: -7.5%

What do the screens show for `Cc1ccccc1-n1c(SCC(=O)O)nc2sc3c(c2c1=O)CCCC3`?
Sm TGR block: 7.8%; TbPYK inhibitor: -21.8%; LmPK inhibitor: 0.8%; CHX counter: -9.2; Giardia FBPA inh: -3.9%; Shiga inhibitor: 2.4

Results for COc1ccc(-c2ccc(C3C4C=CCC(C)C4C(=O)N3Cc3ccccc3)c(F)c2)cc1OC (stereo not drawn) ?
CHX counter: 15.2; Giardia FBPA inh: -7.9%; Shiga inhibitor: 11.1

Results for CC(=O)Nc1cccc(C(=O)/C=C/c2ccc(/C=C/C(=O)c3cccc(NC(C)=O)c3)cc2)c1 ?
Sm TGR block: -4.3%; LmPK inhibitor: -0.5%; CHX counter: 35.4*; Giardia FBPA inh: 7.8%; Shiga inhibitor: 45.3

How did N=c1n(N)c2ccccc2n1CC(=O)c1ccc(Br)cc1 do in these assays?
Sm TGR block: -5.9%; TbPYK inhibitor: -3.8%; LmPK inhibitor: 1.6%; CHX counter: 1.2; Giardia FBPA inh: -20.0%

How did CC(C)(C)C1=CC=C(C(C)(C)C)C(=O)C1=O do in these assays?
Sm TGR block: 25.1µM*; LmPK inhibitor: 22.4µM*; CHX counter: -2.1; Giardia FBPA inh: 7.92µM*; Shiga inhibitor: -0.2

How did CCOc1cc(CN2CCOCC2)cc(C(C)=O)c1 do in these assays?
Sm TGR block: 44.7µM*; TbPYK inhibitor: 9.4%; LmPK inhibitor: -0.3%; CHX counter: -2.2; Giardia FBPA inh: -5.6%; Shiga inhibitor: -7.1

How did CCOc1cc(N2CCOCC2)c(OCC)cc1NC(=O)c1ccccc1 do in these assays?
Sm TGR block: 0.6%; TbPYK inhibitor: 0.3%; LmPK inhibitor: -11.7%; CHX counter: -1.4; Giardia FBPA inh: -15.7%; Shiga inhibitor: -17.0

Results for CCCn1nc(C(=O)NNC(=O)Cc2ccc(S(=O)(=O)N3CCOCC3)s2)c2ccccc2c1=O ?
Sm TGR block: -8.3%; TbPYK inhibitor: 3.1%

Results for Cc1cnc(NC(=O)c2ccco2)s1 ?
Sm TGR block: 0.5%; TbPYK inhibitor: 0.1%; LmPK inhibitor: inconclusive; CHX counter: 34.0*; Giardia FBPA inh: -6.0%; Shiga inhibitor: 125.4*

Results for Cc1cccc(NC(=O)c2cc(-c3cc(C)c(C)cc3O)n[nH]2)c1 ?
Sm TGR block: 0.0%; TbPYK inhibitor: -4.9%; LmPK inhibitor: -0.6%; CHX counter: 28.3*; Giardia FBPA inh: 10.2%; Shiga inhibitor: 43.2*

Results for O=C1NC(=Nc2ccccc2)S/C1=C\c1cccn1-c1ccccc1 ?
Sm TGR block: -16.6%; TbPYK inhibitor: -22.8%; LmPK inhibitor: 3.7%; CHX counter: 46.9*; Giardia FBPA inh: -2.3%; Shiga inhibitor: 60.6*

How did O=C(NCC1CCCO1)c1ccc(N2C(=O)C3CCCCC3C2=O)cc1 (stereo not drawn) do in these assays?
Sm TGR block: -0.2%; TbPYK inhibitor: -8.2%; LmPK inhibitor: 2.7%; CHX counter: -5.4; Giardia FBPA inh: 3.6%; Shiga inhibitor: 3.4
